This is an account of results in PubChem BioAssay.

Values without a mark were called inactive. No rule for the calls is given here.

For this test, the system named is Aerobactin synthetase IucA (Klebsiella pneumoniae, hypervirulent). The test can be described thus: biochemical IucA inhibition screen of LOPAC library by absorbance (AID 1346212).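 Also: 100% = no compound wells and 0% = no enzyme wells.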 Particulars: IucA enzyme assay, absorbance (OD) readout; hits give low values;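 tested at 8 µM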.
For `CC(C)C[C@H](NC(=O)[C@H](O)[C@H](N)Cc1ccccc1)C(=O)O`, the remaining activity (commonly the signal under treatment as a percentage of the control signal) is 120%.

For the molecule `Cc1cc2c(cc1Cl)N(C(=O)Nc1cccc3ncccc13)CC2`, the remaining activity is 103%.

As for `COc1cc(NS(C)(=O)=O)ccc1Nc1c2ccccc2nc2ccccc12`, the remaining activity was 108%.

On to `Nc1ncnc2n[nH]c(Nc3ccc(F)cc3)c12`, for which the remaining activity is 101%.

As to `COCCOC(=O)C1=C(C)NC(C)=C(C(=O)OC/C=C/c2ccccc2)C1c1cccc([N+](=O)[O-])c1` (stereo not given), the remaining activity is 99.8%.

For the molecule `NC(=O)C(=O)O`, the remaining activity was 121%.

For the molecule `O=C(NCCNCC(O)COc1ccc(O)cc1)N1CCOCC1` (stereo not given), the remaining activity is 118%.

In the case of `NC(N)=N/N=C/c1c(Cl)cccc1Cl`, the remaining activity is 87.5%.

On to `N[C@H](C(=O)O)c1cc(O)cc(O)c1`, for which the remaining activity was 108%.

Take `CC(=O)[C@H]1CCC2C3CC=C4C[C@@H](OS(=O)(=O)O)CC[C@]4(C)C3CC[C@@]21C` (stereo not given in full): the remaining activity was 107%.

In the case of `COc1ccc(/C=C/C(=O)Nc2ccccc2C(=O)O)cc1OC`, the remaining activity is 92.2%.

As to `O=c1onc2n1-c1cc(Br)ccc1OC2`, the remaining activity is 105%.

For `CNCCCC1c2ccccc2C=Cc2ccccc21`, the remaining activity was 101%.

On to `COc1cc2c(cc1O)CC[C@@H]1[C@@H]2CC[C@]2(C)[C@@H](O)CC[C@@H]12`, for which the remaining activity is 116%.

As for `C[C@]12CCC(=O)C=C1CC[C@@H]1[C@@H]2[C@@H](O)C[C@@]2(C)[C@H]1CC[C@]2(O)C(=O)COC(=O)CCC(=O)O`, the remaining activity is 92.9%.

For `O=c1[nH]c(=O)n([C@H]2C[C@H](O)[C@@H](CO)O2)cc1Br`, the remaining activity was 96.4%.

Consider `CCCN(CC1CC1)c1nc(C)nc(Nc2c(Cl)cc(Cl)cc2Cl)c1Cl`, for which the remaining activity is 102%.

Turning to `Cc1cc2c(cc1Cl)N(C(=O)Nc1ccc(Oc3cccnc3C)nc1)CC2`, the remaining activity is 103%.

In the case of `Fc1ccc(CN(C2=NCCN2)c2c(Cl)cccc2Cl)cc1`, the remaining activity is 113%.

Regarding `CCCn1c(=O)c2[nH]c(-c3ccc(OCC(=O)NCCN)cc3)nc2n(CCC)c1=O`, the remaining activity was 109%.

`Cc1ccc(S(=O)(=O)/C=C/C#N)cc1`: the remaining activity is 100%.

On to `C[C@]12C=CC(=O)C=C1CC[C@H]1[C@@H]3C[C@@H](O)[C@](O)(C(=O)CO)[C@@]3(C)C[C@H](O)[C@@]12F`, for which the remaining activity was 110%.

In the case of `CO[C@@]1(NC(=O)CSCC#N)C(=O)N2C(C(=O)O)=C(CSc3nnnn3C)CS[C@@H]21`, the remaining activity is 118%.

As to `CN1[C@@H](CC(=O)c2ccccc2)CCC[C@H]1C[C@H](O)c1ccccc1`, the remaining activity was 115%.

Take `CN(C)c1cc2c(Nc3ccc4c(cnn4Cc4ccccc4)c3)ncnc2cn1`: the remaining activity was 115%.

With `CC(C)[C@H]1c2ccc(F)cc2CC[C@@]1(CCN(C)CCCc1nc2ccccc2[nH]1)OC(=O)C1CC1`, the remaining activity was 118%.

For `CCCCCCCCCCCCCCCCCC(=O)NCC(COP(=O)([O-])OCC[N+](C)(C)C)OCC` (stereo not given), the remaining activity was 97.5%.

Turning to `CSc1ccc(C(=O)c2[nH]c(=O)[nH]c2C)cc1`, the remaining activity was 118%.

`O=c1cc(O)cc(/C=C/c2ccc(O)c(O)c2)o1`: the remaining activity was 93.8%.

For `N=c1ccn2c(n1)O[C@H]1[C@H](O)[C@@H](CO)O[C@H]12`, the remaining activity is 95.9%.

For `C[N+](C)(C)CCCCCNCC12CC3CC(CC(C3)C1)C2`, the remaining activity is 120%.

As for `Cc1cn([C@H]2C=C[C@@H](CO)O2)c(=O)[nH]c1=O`, the remaining activity was 106%.

As for `O=c1cc(N2CCOCC2)oc2c(-c3ccccc3)cccc12`, the remaining activity is 110%.

On to `O=c1oc(Cl)c(Cl)c2ccccc12`, for which the remaining activity was 92.9%.

Regarding `CC[C@H](CO)Nc1nc(NCc2ccccc2)c2ncn(C(C)C)c2n1`, the remaining activity was 123%.

Consider `CC(C)NCC(O)COc1ccc(COCCOC(C)C)cc1` (stereo not given), for which the remaining activity was 91.4%.

Consider `C=CCn1c(=O)c2c(nc(-c3ccc(S(=O)(=O)O)cc3)n2C)n(C)c1=O`, for which the remaining activity was 128%.

On to `CCOC(=O)C1=C(C)NC(C)=C(C(=O)OC)C1c1cccc(Cl)c1Cl` (stereo not given), for which the remaining activity is 99.8%.

On to `O=C(O)C1=CCCN(CCON=C(c2ccccc2)c2ccccc2)C1`, for which the remaining activity was 104%.

As for `COCC(=O)O[C@]1(CCN(C)CCCc2nc3ccccc3[nH]2)CCc2cc(F)ccc2[C@@H]1C(C)C`, the remaining activity was 128%.
